Assay [1] is described as follows: qHTS assay to identify small molecule agonists of the sonic hedgehog signaling (Shh) pathway (AID 1259368). Also: series mostly up to about 92 µM; nearly all actives have a fitted effect of over 15% in size. In short, it runs like this:
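NIH/3T3-derived 3T3Gli1-Luc cells carrying a stably integrated Gli1 response element–firefly luciferase reporter were plated, left 4 hr at 37 C, then given compounds in DMSO for 24 hr. Luminescence was read 30 min after adding luciferase reagent.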
On the technique in general: qHTS replaces the single test concentration by a dilution series.

Assay [2] can be described thus: qHTS assay to identify small molecule antagonists of the sonic hedgehog signaling (Shh) pathway (AID 1259369). Also: nearly all actives have a fitted effect of over 45% in size. Also: potency is read from the fitted curve at half-maximal effect. In short, it runs like this:
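NIH/3T3-derived 3T3Gli1-Luc cells with stably integrated Gli1-Luc reporter were preincubated 4hr at 37 C, then given compounds in DMSO plus Shh conditioned medium and incubated 24hr. Firefly luciferase luminescence read after 30min reagent at room temperature.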

The target in assay [3] is Estrogen receptor beta (Homo sapiens) (UniProt Q92731). Kind of assay: qHTS assay to identify small molecule agonists of the estrogen receptor beta (ER-beta) signaling pathway (AID 1259377; active = well fitted activation curve with a large enough effect in the signal ratio in the repeat runs, not every such curve was filed as active; the % refers to the signal ratio). The method, boiled down: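 qHTS in ER-beta-UAS-bla HEK293T cells: 6 hr settling, then 16 hr compound at 37C, then LiveBLAzer substrate 2 h at RT before fluorescence reading.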
Assay [4] shares this target. The assay can be described thus: qHTS assay to identify small molecule antagonists of the estrogen receptor beta (ER-beta) signaling pathway (AID 1259378; active = well fitted inhibition curve with a large enough effect in the signal ratio in the repeat runs, not every such curve was filed as active; the % refers to the signal ratio; also: potency is read from the fitted curve at half-maximal effect). The method, boiled down:
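ER-beta-UAS-bla HEK293T (GripTite) cells in 2% charcoal-stripped FBS medium were preincubated 6 hr at 37C, dosed with compound, then stimulated with 1 nM E2 (final) for 16 hr; beta-lactamase reporter read by B/G FRET fluorescence after 2 hr substrate loading.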

A short description of assay [5]: qHTS assay to identify small molecule agonists of the androgen receptor (AR) signaling pathway in the presence of an antagonist - cell viability counter screen (AID 1259379; active = well fitted curve in the direction sought with a large enough effect in the repeat runs; an effect the other way counts as inactive or inconclusive; also: series mostly up to about 92 µM; nearly all actives have a fitted effect of over 25% in size). The method, boiled down:
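MDA-kb2 human breast carcinoma cells (stable MMTV-luciferase, AR/GR responsive) were seeded 3,000 cells/well, pre-incubated 5 hr at 37C without CO2, then given 3.0uM nilutamide and compounds at 15 concentrations for 16 hr. Viability was read by CellTiter-Fluor fluorescence.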

Assay [6] in a line: qHTS assay to identify small molecule agonists of the estrogen receptor beta (ER-beta) signaling pathway - cell viability counter screen (AID 1259380; active = well fitted curve in the direction sought with a large enough effect in the repeat runs; an effect the other way counts as inactive or inconclusive; also: nearly all actives have a fitted effect of over 30% in size). The method, boiled down: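 ER-beta-UAS-bla HEK293T cells in medium with 2% charcoal-stripped FBS were preincubated 6 hr at 37C, dosed with compound in DMSO for 16 hr, then after the bla read, CellTiter-Glo was added for 30 min at room temperature; luminescence recorded.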

A short description of assay [7]: qHTS assay to identify small molecule antagonists of the estrogen receptor beta (ER-beta) signaling pathway - cell viability counter screen (AID 1259382; active = well fitted curve in the direction sought with a large enough effect in the repeat runs; an effect the other way counts as inactive or inconclusive; also: series mostly up to about 92 µM; nearly all actives have a fitted effect of over 55% in size). In short, it runs like this:
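ER-beta-UAS-bla HEK293T cells (2,000/well, 2% charcoal-stripped FBS) were pre-incubated 6 hr at 37C, then given compound plus 1nM final 17-beta-estradiol for 16 hr. Viability was read in the same wells by CellTiter-Glo luminescence after 30 min at room temperature.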

Assay [8] can be described thus: qHTS assay to identify small molecule agonists or antagonists of the thyroid stimulating hormone receptor (TSHR) signaling pathway - wild type cell line counter screen (AID 1259384). In short, it runs like this:
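Wild-type HEK293 cells were plated 18 h at 37 C/5% CO2, pin-dosed with compound plus Ro20-1724 medium, held 30 min at room temperature, then given cAMP-d2 and anti-cAMP-cryptate; fluorescence was read after 1 h. Fifteen concentrations, triplicate.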

For assay [9], the target named is Thyrotropin receptor (Homo sapiens) (UniProt P16473). The assay can be described thus: qHTS assay to identify small molecule antagonists of the thyroid stimulating hormone receptor (TSHR) signaling pathway (AID 1259385). Also: nearly all actives have a fitted effect of over 20% in size. In short, it runs like this: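 TSHR-HEK293 cells were plated and held 18 h at 37C/5% CO2, then given compound plus Ro20-1724 and stimulated with TSH at 1.5 ng/mL final. After 30 min at room temperature, cAMP was detected with cAMP-d2/anti-cAMP-cryptate (1 h) by fluorescence.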

Assay [10] is described as follows: qHTS assay to identify small molecule agonists of the estrogen receptor alpha (ER-alpha) signaling pathway in the presence of an antagonist - cell viability counter screen (AID 1259386; active = well fitted curve in the direction sought with a large enough effect in the repeat runs; an effect the other way counts as inactive or inconclusive;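 also: series mostly up to about 92 µM; cells exposed to compounds for 22 h at 37 °C before the viability read; nearly all actives have a fitted effect of over 30% in size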). In short, it runs like this: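 VM7Luc4E2 cells (endogenous full-length ER-alpha, 4×ERE-luciferase) were held 5 days in phenol red-free medium with 10% charcoal-stripped FBS, plated, then given 10.0nM ICI-182,780 and compounds at 15 concentrations for 22hr at 37C; viability read by CellTiter-Fluor fluorescence.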

Assay [11] concerns the target Progesterone receptor (Homo sapiens) (UniProt P06401). The assay can be described thus: qHTS assay to identify small molecule agonists of the progesterone receptor (PR) signaling pathway (AID 1346784). Also: nearly all actives have a fitted effect of over 30% in size. The method, boiled down: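 Fluorescence from LiveBLAzer B/G FRET substrate cleavage (2 hr, RT) reported PR activation in PR-UAS-bla HEK 293T cells treated 16 hr at 37C/5% CO2 with compounds; medium contained 2% charcoal-stripped FBS.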

A short description of assay [12]: qHTS assay to identify small molecule antagonists of the progesterone receptor (PR) signaling pathway - cell viability counter screen (AID 1346798; active = well fitted curve in the direction sought with a large enough effect in the repeat runs; an effect the other way counts as inactive or inconclusive; also: nearly all actives have a fitted effect of over 50% in size; also: potency is read from the fitted curve at half-maximal effect). The method, boiled down: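 CellTiter-Glo luminescence; PR-UAS-bla HEK293T, 3,000 cells/well; compound + R5020, 16 hr, 37C/5% CO2; 30 min RT before read.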
The nature of assay [13]: qHTS assay to identify small molecule agonists of the progesterone receptor (PR) signaling pathway - cell viability counter screen (AID 1346799). Also: nearly all actives have a fitted effect of over 45% in size. Also: potency is read from the fitted curve at half-maximal effect. In short, it runs like this: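 In parallel with the beta-lactamase readout, cytotoxicity toward PR-UAS-bla HEK293T cells was measured by CellTiter-Glo luminescence following 16 hr compound incubation in 2% charcoal-stripped FBS medium.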

A short description of assay [14]: qHTS assay to identify small molecule antagonists of the TGF-beta/Smad signaling pathway - cell viability counter screen (AID 1346824; active = well fitted curve in the direction sought with a large enough effect in the repeat runs; an effect the other way counts as inactive or inconclusive; also: nearly all actives have a fitted effect of over 50% in size). The method, boiled down: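 SBE-bla HEK 293T cells were plated overnight at 37 C, then given compounds in DMSO plus TGF-beta1 (added as 0.25 ng/mL solution) for 5 hr. After the bla read, CellTiter-Glo was added to the same wells and luminescence read after 30 min at room temperature.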

Assay [15] in a line: qHTS assay to identify small molecule agonists of the TGF-beta/Smad signaling pathway - cell viability counter screen (AID 1346829; active = well fitted curve in the direction sought with a large enough effect in the repeat runs; an effect the other way counts as inactive or inconclusive; also: top concentration of the series differs between compounds; nearly all actives have a fitted effect of over 45% in size). The method, boiled down: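 HEK 293T SBE-bla line, 5 hr compound exposure at 37 C, multiplexed CellTiter-Glo viability read by luminescence.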
Assay [16] is described as follows: qHTS assay to identify small molecule agonists of the TGF-beta/Smad signaling pathway (AID 1346859; active = well fitted activation curve with a large enough effect in the signal ratio in the repeat runs, not every such curve was filed as active; the % refers to the signal ratio; also: series mostly up to about 77 µM). The method, boiled down: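 After overnight seeding, SBE-bla HEK 293T cells are dosed with compounds in DMSO and kept 5 hr at 37 C, 5% CO2. LiveBLAzer-type FRET substrate is then applied for 2 hr at room temperature.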
Assay [17] concerns the target Thyrotropin-releasing hormone receptor (Homo sapiens) (UniProt P34981). Kind of assay: qHTS assay to identify small molecule antagonists of the thyrotropin-releasing hormone receptor (TRHR) signaling pathway (AID 1346877; active = well fitted inhibition curve with a large enough effect in the repeat runs, not every such curve was filed as active; also: series mostly up to about 51 µM). In short, it runs like this:
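TRHR-expressing HEK293 cells were seeded, cultured 18 h at 37 °C, then loaded with calcium dye for 2 h. Compounds were pre-incubated 5 min at room temperature before 1 nM TRH (final) was added, and kinetic fluorescence was recorded for 3 min.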

The target in assay [18] is Estrogen receptor (Homo sapiens) (UniProt P03372). The assay can be described thus: qHTS assay to identify small molecule agonists of the estrogen receptor alpha (ER-alpha) signaling pathway in the presence of an antagonist (AID 1259383). Also: top concentration of the series differs between compounds; nearly all actives have a fitted effect of over 15% in size. In short, it runs like this: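 VM7Luc4E2 cells (endogenous full-length ER-alpha, 4×ERE-luciferase) were precultured 5 days in phenol red-free medium with 10% charcoal-stripped FBS, given 10.0nM ICI-182,780 (final), then treated with compounds at 15 concentrations for 22hr at 37C; luminescence read with ONE-Glo.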

In assay [19] the target is Progesterone receptor (Homo sapiens) (UniProt P06401). Kind of assay: qHTS assay to identify small molecule antagonists of the progesterone receptor (PR) signaling pathway (AID 1346795; active = well fitted inhibition curve with a large enough effect in the signal ratio in the repeat runs, not every such curve was filed as active; the % refers to the signal ratio). The method, boiled down: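 Fluorescence intensity measured 2 hr after adding beta-lactamase FRET substrate to PR-UAS-bla HEK293T cells that had been co-treated 16 hr with compound and 1 nM R5020 (final concentration) in 2% charcoal-stripped FBS.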

For assay [20], the target named is Androgen receptor (Homo sapiens) (UniProt P10275). Kind of assay: qHTS assay to identify small molecule agonists of the androgen receptor (AR) signaling pathway in the presence of an antagonist (AID 1259381). Also: nearly all actives have a fitted effect of over 15% in size. The method, boiled down:
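MDA-kb2 human breast carcinoma cells carrying an MMTV-luciferase reporter (AR- and GR-responsive) were treated with compounds at 15 concentrations plus 3.0uM final nilutamide for 16hr at 37C without CO2; luminescence was read after ONE-Glo addition.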

Inconclusive results are not listed. Activity calls are given as the source filed them. Unless noted, calls follow the shape of the full dose curve.

Progesterone receptor (Homo sapiens), sequence (P06401 whole entry, looked up): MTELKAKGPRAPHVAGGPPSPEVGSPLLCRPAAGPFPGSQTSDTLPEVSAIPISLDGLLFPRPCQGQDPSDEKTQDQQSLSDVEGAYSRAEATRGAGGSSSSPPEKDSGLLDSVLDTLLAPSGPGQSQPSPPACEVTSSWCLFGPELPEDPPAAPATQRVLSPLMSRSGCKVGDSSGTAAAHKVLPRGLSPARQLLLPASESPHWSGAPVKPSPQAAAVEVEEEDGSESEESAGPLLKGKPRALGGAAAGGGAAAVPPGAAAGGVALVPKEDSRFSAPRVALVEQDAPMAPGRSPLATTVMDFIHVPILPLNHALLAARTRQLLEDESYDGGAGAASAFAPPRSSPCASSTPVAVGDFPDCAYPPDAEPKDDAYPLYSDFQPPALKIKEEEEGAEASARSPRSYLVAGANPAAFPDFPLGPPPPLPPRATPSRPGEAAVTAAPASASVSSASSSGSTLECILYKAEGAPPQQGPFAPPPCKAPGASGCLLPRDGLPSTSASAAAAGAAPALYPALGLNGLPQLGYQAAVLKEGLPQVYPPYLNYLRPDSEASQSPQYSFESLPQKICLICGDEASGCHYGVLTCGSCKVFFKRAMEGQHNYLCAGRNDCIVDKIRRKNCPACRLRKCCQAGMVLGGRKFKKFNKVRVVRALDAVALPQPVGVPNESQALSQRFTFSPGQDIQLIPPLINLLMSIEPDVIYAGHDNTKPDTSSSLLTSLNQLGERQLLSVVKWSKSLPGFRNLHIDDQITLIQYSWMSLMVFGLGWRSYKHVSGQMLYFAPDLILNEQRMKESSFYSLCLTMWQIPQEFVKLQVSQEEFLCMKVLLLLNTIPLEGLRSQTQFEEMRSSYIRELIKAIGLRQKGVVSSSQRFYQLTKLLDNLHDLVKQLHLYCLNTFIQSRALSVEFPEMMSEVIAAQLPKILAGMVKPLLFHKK
Thyrotropin receptor (Homo sapiens), sequence (P16473 whole entry, looked up): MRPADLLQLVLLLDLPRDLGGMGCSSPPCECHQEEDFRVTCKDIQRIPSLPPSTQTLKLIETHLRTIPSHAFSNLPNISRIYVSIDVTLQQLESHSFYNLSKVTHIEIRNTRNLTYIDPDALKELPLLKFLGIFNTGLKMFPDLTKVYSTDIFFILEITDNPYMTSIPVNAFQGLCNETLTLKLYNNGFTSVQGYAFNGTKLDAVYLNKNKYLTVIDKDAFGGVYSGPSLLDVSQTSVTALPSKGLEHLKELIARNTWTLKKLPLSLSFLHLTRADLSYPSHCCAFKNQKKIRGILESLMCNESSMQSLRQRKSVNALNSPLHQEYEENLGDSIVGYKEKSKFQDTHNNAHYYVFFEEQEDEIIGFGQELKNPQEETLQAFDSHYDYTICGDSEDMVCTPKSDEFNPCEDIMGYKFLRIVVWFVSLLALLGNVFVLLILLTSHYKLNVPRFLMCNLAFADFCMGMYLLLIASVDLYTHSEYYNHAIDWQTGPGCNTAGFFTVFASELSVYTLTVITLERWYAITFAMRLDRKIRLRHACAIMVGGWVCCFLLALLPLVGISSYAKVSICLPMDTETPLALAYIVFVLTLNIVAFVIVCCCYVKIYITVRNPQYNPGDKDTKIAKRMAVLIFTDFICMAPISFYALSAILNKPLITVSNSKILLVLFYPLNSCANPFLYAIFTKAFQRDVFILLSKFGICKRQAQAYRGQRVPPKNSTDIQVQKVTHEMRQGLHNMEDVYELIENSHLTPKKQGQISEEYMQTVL
Estrogen receptor (Homo sapiens), sequence (P03372 whole entry, looked up): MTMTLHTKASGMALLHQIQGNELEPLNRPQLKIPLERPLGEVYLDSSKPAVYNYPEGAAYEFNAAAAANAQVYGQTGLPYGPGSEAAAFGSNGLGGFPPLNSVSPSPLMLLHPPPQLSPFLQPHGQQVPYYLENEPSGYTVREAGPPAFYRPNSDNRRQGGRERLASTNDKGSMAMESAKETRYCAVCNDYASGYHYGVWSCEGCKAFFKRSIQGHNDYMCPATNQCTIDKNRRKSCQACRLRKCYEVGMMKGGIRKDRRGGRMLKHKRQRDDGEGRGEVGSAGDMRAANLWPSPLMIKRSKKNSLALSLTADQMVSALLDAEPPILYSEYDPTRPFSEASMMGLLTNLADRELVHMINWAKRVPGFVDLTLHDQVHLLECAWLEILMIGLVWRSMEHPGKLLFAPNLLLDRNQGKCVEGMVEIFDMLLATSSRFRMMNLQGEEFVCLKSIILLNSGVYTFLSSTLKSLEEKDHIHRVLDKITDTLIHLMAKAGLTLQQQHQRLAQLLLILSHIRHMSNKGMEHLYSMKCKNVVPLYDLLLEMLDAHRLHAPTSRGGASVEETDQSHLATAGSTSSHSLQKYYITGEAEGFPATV
Estrogen receptor beta (Homo sapiens), sequence (Q92731 whole entry, looked up): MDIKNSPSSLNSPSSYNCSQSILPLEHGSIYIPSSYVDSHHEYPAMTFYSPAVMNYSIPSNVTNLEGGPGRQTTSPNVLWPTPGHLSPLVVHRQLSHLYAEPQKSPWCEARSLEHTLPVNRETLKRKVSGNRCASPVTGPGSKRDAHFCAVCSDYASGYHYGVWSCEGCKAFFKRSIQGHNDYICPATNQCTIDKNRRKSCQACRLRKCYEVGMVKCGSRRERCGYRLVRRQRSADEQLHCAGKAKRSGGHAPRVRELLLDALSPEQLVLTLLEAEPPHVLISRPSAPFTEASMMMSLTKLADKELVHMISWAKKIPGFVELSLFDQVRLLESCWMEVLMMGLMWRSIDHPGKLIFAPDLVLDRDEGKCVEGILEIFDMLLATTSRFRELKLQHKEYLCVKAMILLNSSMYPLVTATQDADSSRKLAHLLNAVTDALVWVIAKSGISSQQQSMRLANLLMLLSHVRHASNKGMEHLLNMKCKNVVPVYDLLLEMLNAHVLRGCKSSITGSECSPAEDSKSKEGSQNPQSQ
Thyrotropin-releasing hormone receptor (Homo sapiens), sequence (P34981 whole entry, looked up): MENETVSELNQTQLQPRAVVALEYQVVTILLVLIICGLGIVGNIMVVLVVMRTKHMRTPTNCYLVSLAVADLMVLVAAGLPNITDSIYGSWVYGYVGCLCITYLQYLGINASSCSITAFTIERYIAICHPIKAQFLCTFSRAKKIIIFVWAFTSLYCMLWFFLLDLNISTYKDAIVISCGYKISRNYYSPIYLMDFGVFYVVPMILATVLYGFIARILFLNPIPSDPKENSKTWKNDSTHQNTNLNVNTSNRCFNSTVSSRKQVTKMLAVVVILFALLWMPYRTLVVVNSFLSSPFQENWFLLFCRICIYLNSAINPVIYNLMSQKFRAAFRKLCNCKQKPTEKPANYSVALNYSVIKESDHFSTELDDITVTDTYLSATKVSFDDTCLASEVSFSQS
Androgen receptor (Homo sapiens), sequence (P10275 whole entry, looked up): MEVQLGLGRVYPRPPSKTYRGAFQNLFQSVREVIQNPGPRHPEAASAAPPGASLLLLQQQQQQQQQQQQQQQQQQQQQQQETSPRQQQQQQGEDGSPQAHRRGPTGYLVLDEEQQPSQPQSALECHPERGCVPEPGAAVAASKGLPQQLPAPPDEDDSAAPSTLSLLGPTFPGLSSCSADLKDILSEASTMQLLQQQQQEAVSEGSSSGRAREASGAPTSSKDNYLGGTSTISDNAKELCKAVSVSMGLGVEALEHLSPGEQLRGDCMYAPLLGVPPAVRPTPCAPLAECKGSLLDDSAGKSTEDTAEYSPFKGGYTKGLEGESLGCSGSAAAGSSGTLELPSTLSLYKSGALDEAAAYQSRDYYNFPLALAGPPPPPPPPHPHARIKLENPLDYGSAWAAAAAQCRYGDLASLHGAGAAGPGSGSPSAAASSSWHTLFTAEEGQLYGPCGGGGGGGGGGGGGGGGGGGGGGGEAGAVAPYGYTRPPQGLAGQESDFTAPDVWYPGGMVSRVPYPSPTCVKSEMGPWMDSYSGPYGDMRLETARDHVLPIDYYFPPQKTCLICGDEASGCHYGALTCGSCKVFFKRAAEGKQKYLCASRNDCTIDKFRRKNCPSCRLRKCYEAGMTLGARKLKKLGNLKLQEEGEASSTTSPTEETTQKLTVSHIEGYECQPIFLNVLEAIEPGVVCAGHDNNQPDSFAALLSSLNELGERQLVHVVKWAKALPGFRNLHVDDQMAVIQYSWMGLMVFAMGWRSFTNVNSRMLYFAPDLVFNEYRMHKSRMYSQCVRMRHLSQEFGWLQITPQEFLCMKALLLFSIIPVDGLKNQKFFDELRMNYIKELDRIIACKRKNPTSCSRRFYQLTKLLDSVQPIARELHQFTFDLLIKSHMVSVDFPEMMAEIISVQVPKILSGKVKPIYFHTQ

On to `N#C/C(N)=C(/N)C#N`, for which the Potency entry in [1], in [2], in assay [3], in [4], in assay [5] and in assay [6] was “inactive” in each case. Moreover, the Potency result in [7], in [9], in assay [10], in assay [11], in assay [12] and in [13] was “inactive” in each case. Also, the Potency entry in assay [14], in assay [15] and in assay [17] was “inactive” each time. For the same compound, the call in assay [8] and in assay [16] was inactive.
Turning to `O=C(N[C@H](c1ccccc1)[C@@H]1CN2CCC1CC2)c1c(Cl)ccc(C(F)(F)F)c1Cl`, the Potency result in [1], in assay [3], in [9], in [10], in assay [11] and in [14] was “inactive” throughout. Also, the Potency entry in assay [15] is “inactive”. The Potency in [2] was 13.9 µM (active); in assay [4] it was 39.2 µM (active). In addition, the call in assay [8] was inactive.
For `CCOc1ccc(C(C)(C)COCc2cccc(Oc3ccccc3)c2)cc1`, the Potency result in [1], in assay [2], in assay [3], in assay [4], in [7] and in assay [18] was “inactive” throughout. Moreover, the Potency entry in assay [9], in assay [10], in assay [11], in [19], in assay [14] and in [15] was “inactive” each time. In addition, the Potency result in assay [17] is “inactive”. Further, the result in assay [8] and in assay [16] was inactive.
With `COC(N)=O`, the Potency result in assay [1], in [2], in [3], in assay [4], in assay [7] and in assay [18] was “inactive” each time. In addition, the Potency entry in [10], in assay [11], in [14], in assay [15] and in assay [17] was “inactive” in each case. For the same compound, the Potency in [12] was 43.3 µM (active). Moreover, the outcome in assay [16] was inactive.
As for `O=[N+]([O-])c1ccccc1CCl`, the Potency entry in assay [1], in assay [2], in [3], in [4], in assay [5] and in [6] was “inactive” each time. Besides, the Potency entry in assay [7], in [9], in [10], in [11], in assay [12] and in [13] was “inactive” each time. In addition, the Potency result in assay [14], in [15] and in assay [17] was “inactive” each time. Also, the compound was classed as inactive in assay [8] and in assay [16].
Take `ClCc1ccccc1`: the Potency result in assay [1], in assay [2], in assay [3], in assay [4], in [5] and in assay [7] was “inactive” in each case. The Potency result in [18], in assay [9], in assay [10], in [11], in assay [19] and in assay [12] was “inactive” in each case. Further, the Potency entry in [13], in [14] and in assay [15] was “inactive” in each case. The compound was called inactive in [8] and in [16].
Consider `CCCCCCCCOC(=O)c1ccc(C(=O)OCCCCCCCC)c(C(=O)OCCCCCCCC)c1`, for which the Potency result in assay [1], in assay [2], in [3], in assay [4], in assay [5] and in [7] was “inactive” throughout. The Potency entry in [9], in assay [10], in assay [11], in [19], in [13] and in [15] was “inactive” each time. For the same compound, the Potency result in assay [17] is “inactive”. In addition, the result in assay [8] and in assay [16] was inactive. In addition, in assay [12], the Potency was 27.6 µM (active).
For `O=C(NCc1cccnc1)Nc1ccc([N+](=O)[O-])cc1`, the Potency result in assay [1], in [2], in [3], in [4], in assay [7] and in assay [9] was “inactive” in each case. For the same compound, the Potency entry in assay [10] and in assay [17] was “inactive” in each case. The call in [8] was inactive. Further, the values for the Potency in assay [12] and in assay [13] were 24.3 µM (active) and 43.3 µM (active), respectively.
With `Cc1ccc2ccccc2c1`, the Potency result in [1], in [2], in assay [3], in [4], in [6] and in assay [20] was “inactive” throughout. Besides, the Potency entry in [7], in [18], in assay [9], in assay [10], in [11] and in assay [19] was “inactive” in each case. Moreover, the Potency result in [12], in assay [13], in assay [14], in assay [15] and in assay [17] was “inactive” in each case. Further, the result in assay [8] and in assay [16] was inactive.

The values above are taken from PubChem BioAssay (Tox21).
